Test results from the supplement of paper PMC6555819.

How the values were obtained:
Assay in all cases: PBM binding z-score (relative to random genomic background probes); higher = stronger binding; sequences stand for … in GC…GCGATTGACAGCGTAGAATGAAGG
[1] = system: PPARg:RXRa DBDmut IVT, anti-RXR (DBD mutation: RXRa K156A/R161A, NR concentration 270 nM, RXRa partner concentration 90 nM)
Summary of the method: (§1)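 Antibodies against each partner of ligand-free nuclear receptor dimers (one per run) detected binding on custom Agilent 4×180K protein-binding microarrays after 1 h incubation. The double-stranded probes had 34-nt variable regions carrying direct-repeat seeds, single-nucleotide variants, half-site ablations and random human genomic background sequences. Binding z-scores, from regression-normalized fluorescence, use the random background probes as reference.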

[2] = system: PPARg:RXRa IVT, anti-PPARg (NR concentration 270 nM, RXRa partner concentration 90 nM)
Summary of the method: as §1

[3] = system: PPARg DBDmut:RXRa IVT, anti-PPARg (DBD mutation: PPARg1 K132A/R137A, NR concentration 270 nM, RXRa partner concentration 90 nM)
Summary of the method: as §1

[4] = system: PPARg DBDmut IVT, anti-PPARg (DBD mutation: PPARg1 K132A/R137A, NR concentration 270 nM)
Summary of the method: as §1

[5] = system: PPARg homodimer (NR concentration 180 nM)
Summary of the method: as §1

[6] = system: PXR:RXRa (NR concentration 270 nM, RXRa partner concentration 90 nM)
Summary of the method: as §1

[7] = system: PXR homodimer (NR concentration 270 nM)
Summary of the method: as §1

[8] = system: RARa:RXR (NR concentration 270 nM, RXRa partner concentration 90 nM)
Summary of the method: as §1

[9] = system: RARa homodimer (NR concentration 270 nM)
Summary of the method: as §1

[10] = system: RARb:RXRa (NR concentration 270 nM, RXRa partner concentration 90 nM)
Summary of the method: as §1

[11] = system: RARb homodimer (NR concentration 270 nM)
Summary of the method: as §1

[12] = system: RARg homodimer (NR concentration 270 nM)
Summary of the method: as §1

[13] = system: RXRa DBDmut IVT, anti-RXR (DBD mutation: RXRa K156A/R161A, NR concentration 90 nM)
Summary of the method: as §1

[14] = system: RXRa homodimer (NR concentration 180 nM)
Summary of the method: as §1

[15] = system: THRa:RXRa (NR concentration 90 nM, RXRa partner concentration 90 nM)
Summary of the method: as §1

[16] = system: THRa homodimer (NR concentration 90 nM)
Summary of the method: as §1

[17] = system: VDR homodimer (NR concentration 270 nM)
Summary of the method: as §1

[18] = system: VDR:RXRa (NR concentration 270 nM, RXRa partner concentration 90 nM)
Summary of the method: as §1

Sequence	PBM binding z-score [1]	PBM binding z-score [2]	PBM binding z-score [3]	PBM binding z-score [4]	PBM binding z-score [5]	PBM binding z-score [6]	PBM binding z-score [7]	PBM binding z-score [8]	PBM binding z-score [9]	PBM binding z-score [10]	PBM binding z-score [11]	PBM binding z-score [12]	PBM binding z-score [13]	PBM binding z-score [14]	PBM binding z-score [15]	PBM binding z-score [16]	PBM binding z-score [17]	PBM binding z-score [18]
TAGCCAAGGTCATTCAGGGGCCAGTATAGAAAGC	1.73	3	1.11	0.966	3.14	4.91	1.43	5.72	0.389	5.06	4.08	6.27	4.05	5.47	4.08	1.75	3.99	
GCTGCTAGGTCAACTGATGGTGAGCTAAAGCTCG	5.09	4.15	-0.747	-0.586	1.16	1.22	-0.899	2.11	-0.283	4.28	3.06	5.32	1.5	2.69	2.86	0.689	-0.42	
CCTAGTTGGTCAAGGTCACACATGCTATAGGTAC	2.61	3.82	1.11	1.14	3.65	4.24	2.57	4.11	2.64	4.14	4.33	4.71	2.2	4.11	3.96	4.12	3.99	
TAGCCTAGGTCATTCAGGGGGCAGTATAGAAAGC	2.78	4.86	5.63	7.07	4.21	4.22	1.22	5.41	0.982	4.45	4.09	5.84	2.37	4.33	3.8	2.11	3.36	
TAGCCTAGGTCATTGGGCTAGTATAGTACGCATC	1.65	3.11	0.176	-0.547	0.811	1.4	-0.602	1.91	-0.44	3.46	2.59	4.2	1.47	2.84	2.71	0.251	0.989	
AGTCAAAGTTGATCTAGGTAACGTAAGATATGCT	0.813	2.74	0.517	1.07	-0.371	-0.212	-0.146	-0.0598	-0.276	0.672	-0.057	0.579	-0.227	0.191	1.36	-0.0633	-0.278	
TCTGCTATGTCAACGATGGTCAGCTAATCTGCTA	0.814	-0.00611	0.00527	-0.18	-1.25	-0.217	-1.19	-0.446	-1.27	0.575	0.0556	0.346	0.208	-0.181	-0.297	-1.24	-1.12	
AGTCAAAGTTCAGGACGAGGTACCGTAAAGCACG	-0.264	0.999	-0.0468	-0.427	0.643	2.17	0.824	2.02	0.582	4.34	3.04	4.98	2.91	3.07	2.66	0.724	1.78	2.08
ATCGAAAGGTCGAGGAGGTGAGTATACACCGTTT	0.255	1.9	1.49	0.557	1.47	2.86	0.184	3.41	0.666	3.94	2.92	4.23	0.868	4.21	2.85	-0.12	0.435	
GCTGCTAGGTCAACTGAGGGTCAGCTAAAGCTCG	4.93	4.17	-0.389	-0.635	4.56	4.5	-0.492	5.93	0.262	4.83	5.18	6.85	1.67	4.59	4.16	1.47	1.36	
CAAACTAGGTCAAAGGTCAAACTCGAGCCAACCA	8.72	9.06	5.54	4.24	5.23	7.03	2.84	8.96	3.29	5.81	5.32	8.15	3.04	10.5	4.85	2.14	4.14	
ATCGTAAGGTCGTGAGGTGAGTATACAGAAAGGC	0.0684	1.65	1.19	1.05	1.4	2.22	0.545	3.29	0.99	3.11	2.41	2.71	2.09	3.5	3.65	2.95	1.45	
CCTTACGGGTAACTCCAGGTTATAGCATCGGAGT	0.404	0.565	0.241	-0.665	0.705	0.705	0.14	0.64	0.018	0.315	0.239	0.528	-0.483	0.381	3.22	0.292	0.21	
CCTCGGAGGTCAGAAGGTCAGAGCTGTCCGCTTT	2.53	3.5	-1.11	-1.86	5.71	4.71	0.603	6.73	0.835	5.16	5.21	7.12	2.31	6.44	3.41	0.451	1.47	4.38
GCTTACGGGTCAAAAGTTATAGCATGAATAGAAT	3.77	3.87	1.08	1.18	1.4	2.94	0.168	3.7	0.546	3.16	2.05	3.15	1.93	4.84	2.08	-0.478	0.684	
CAAACTAGGTCACAGGGGTCAAAGTCCGTGCGTA	8.38	9.12	4.98	3.18	3.99	6.9	8.47	8.18	1.96	5.46	5.94	7.58	3.6	8.57		3	7.07	
